SMILES strings stand for the structures. This is part of a sample that, as a whole, favours compounds with a hit. Of some 83,000 tested, about 20% had one in any assay.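 For each line, cells grew in 96-well plates with the test compound present at a single concentration for 48 hours.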 Calls of active or inactive are those of the source.

This assay relates to UACC-62 melanoma. Description: NCI-60 one-dose screen, 48 h (100 = growth as untreated, 0 = no growth, -100 = all killed). As to conditions: 10 µM unless noted. As to the method: Growth inhibition of the UACC-62 human tumor cell line is measured as a screen for anti-cancer activity. Cells are grown in 96 well plates and exposed to the test compound for 48 hours. Compounds are tested at a single concentration, which is 10^-5 M for most compounds. The reported endpoint is percent growth (GI% or GIPRCNT), where numbers from 0 - 100% represent growth inhibition, and numbers from -100% - 0 represent cell death. For example, a value of 40 represents 60% growth inhibition. A value of 0 means no net growth occurred over the course of the experiment. A value of -40 indicates 40% of cells at the beginning of the experiment died by the end of the experiment. A value of -100 means all cells are dead at the end of the experiment.
NCI-60 Human Tumor Cell Lines Screen was performed using the standard one-dose NCI protocol, which is described in more detail at https://dtp.cancer.gov/discovery_development/nci-60/default.htm.
Compounds with GIPRCNT values below 10 were considered active. Activity score was based on GIPRCNT using the following formula: […]
Score is 0 for GIPRCNT values of 100 or above, 50 for GIPRCNT values of 0, and 100 for GIPRCNT values of -100.
Regarding `Cc1cnc(C(=O)NNc2nc3cc(F)ccc3n3c(C(=O)N4CC5CC(C4)N5)ccc23)cn1`, the growth was 2.81% (active). To `COc1ccc(-c2nc3cc(C)ccc3n2CC(=O)N=Nc2c(O)[nH]c3ccccc23)cc1` belongs -37.2% (active); to `Cc1cc2c(cc1Cl)C(=O)/C(=C/c1ccccc1)O2`, 29.3% (inactive). In the case of `Cc1ccc(C(=O)C(c2c[nH]c3ccccc23)c2c[nH]c3ccccc23)cc1`, the growth is 51.2% (inactive). To `COC(=O)/C=C/c1cccc2c1C(=O)NC(C)(c1cc3ccccc3oc1=O)N2` (stereo not given) belongs 42.8% (inactive); to `COc1ccc(C(=O)Nc2n[nH]c(Nc3ccccc3)c2C#N)cc1`, 99.6% (inactive); to `CSc1ccc(C(=O)Nc2ccc3nn(/C(C#N)=C/c4ccccn4)nc3c2)cc1`, -91.2% (active). On to `O=c1[nH]c2ccccc2cc1CSc1nccc(-c2ccc3ccccc3c2)n1`, for which the growth was 60.9% (inactive).

Consider `COc1ccc(C(=O)/C=C/c2cccc(Cl)c2Cl)cc1S(N)(=O)=O`, for which the growth is 33% (inactive).

On to `O=C(NN1C(=O)/C(=C/C=C/c2ccc([N+](=O)[O-])o2)SC1=S)c1ccc(Cl)cc1`, for which the growth was -100% (active). In the case of `CN(C)c1nc(NCCNS(=O)(=O)c2ccc(C3=Nc4c(N)nc(N)nc4NC(c4ccc(C(F)(F)F)cc4)C3)cc2)nc(Nc2ccc(F)cc2)n1` (stereo not given), the growth is -51% (active). As for `CCCCSc1nc(Nc2ccc(S(N)(=O)=O)cc2)c(C#N)c(-c2cc(OC)c(OC)c(OC)c2)n1`, the growth is 21.9% (inactive).

Take `O=S(=O)(Nc1cccc(-n2cnc3cc(-c4ccc(O)cc4)ccc32)c1)C1CC1`: the growth is 34.5% (inactive). To `O=C(c1ccc(Cl)cc1)c1ccc(OCCCN2CCN(c3ccncc3)CC2)cc1` belongs -63.5% (active); to `Cn1cc(-c2cc(N)n3nc(-c4cn(C)c5ncc(Br)cc45)cc3n2)c2cc(Br)cnc21`, -82.3% (active). As to `N#Cc1c(-c2cccc(O)c2O)cc(-c2ccc3ccccc3c2)[nH]c1=O`, the growth was 77.5% (inactive). Take `O=C(N/N=C/c1ccc(-c2ccc(O)cc2)o1)c1[nH]c2ccc(Br)cc2c1-c1ccccc1`: the growth is -14.9% (active). For `CCOc1ccc(-c2c(C#N)c(-c3ccc(Cl)cc3)nc3n[nH]c(-c4ccc(Cl)cc4)c23)cc1OC`, the growth was 68.5% (inactive).

In the case of `CC(C)c1ccc2c(N)c(C(=O)Nc3cccc(C(F)(F)F)c3)sc2n1`, the growth is 92.5% (inactive). Take `COc1cc(-c2ccc(/C=N/NC(=O)c3[nH]c4ccc(Br)cc4c3-c3ccccc3)s2)cc(OC)c1OC`: the growth is 84.5% (inactive). For `CC1(C)CC[C@]2(C(=O)O)CC[C@]3(C)C(=CCC4[C@@]5(C)C[C@@H](O)[C@@H]6OC(c7cccc(Br)c7)OC[C@@]6(C)C5CC[C@]43C)C2C1` (stereo not given in full), the growth is 55.5% (inactive). To `CC(=O)Oc1ccccc1C(=O)[Se]CC(=O)Nc1cccc(C(F)(F)F)c1` belongs -56.7% (active). Consider `O=C1C(=Nc2ccc(F)c(Cl)c2)c2cccc3cccc1c23`, for which the growth was 52.8% (inactive). As to `C/C(=N\N=C1/C(=O)Nc2ccccc21)c1ccc2c(c1)Nc1ccccc1S2`, the growth is 40.5% (inactive).

On to `COc1ccc(C(=O)/C=C/c2ccc(OCc3ccccc3)c(OC)c2)cc1OC`, for which the growth is 29% (inactive). As to `NS(=O)(=O)c1ccc(CCNC(=O)CSc2ccc(-c3ccc(Br)cc3)nn2)cc1`, the growth is 66.8% (inactive). In the case of `COc1ccc(C(=O)/C=C/c2cccc(Cl)c2)cc1S(N)(=O)=O` it was -3.37% (active); in that of `O=c1oc2ccc(Br)cc2cc1C1=CSc2nc3sc4c(c3c(=O)n2N=C1)CCCC4`, 71.7% (inactive); in that of `COc1ccc(-c2nc3cc(C)ccc3n2CC(=O)N=Nc2c(O)[nH]c3ccc(Cl)cc23)cc1`, -52.3% (active). In the case of `C#CCOc1cc(N(CC)CC)ccc1C(C(=O)NC(C)(C)C)N(C(=O)C1CCc2cc(F)ccc2O1)c1ccc(Br)cc1` (stereo not given) it was 61% (inactive). In the case of `CC12CC[C@@H]3[C@]4(C)COC(c5c(F)cccc5F)O[C@@H]4CC[C@@]3(C)[C@@H]1CC(C1=CCOC1=O)O2` (stereo not given in full) it was 50.4% (inactive); in that of `COc1ccc(C2CC(c3ccc(S(=O)(=O)NCCNc4nc(Nc5ccc(F)cc5)nc(N(C)C)n4)cc3)=Nc3c(N)nc(N)nc3N2)cc1` (stereo not given), 81.6% (inactive); in that of `N#Cc1c(-c2cccc3ccccc23)cc(-c2cccc(OCC(=O)O)c2)[nH]c1=O`, 90.5% (inactive). On to `COc1ccc(C(=O)/C=C/c2cccnc2)cc1S(N)(=O)=O`, for which the growth is 74.8% (inactive). To `O=c1onc(-c2cc3ccccc3nc2Cl)n1-c1cccc2ccccc12` belongs 29.9% (inactive); to `C#CCOc1ccc(/C=N/Nc2nc(-c3ccc(F)cc3)cs2)cc1OC`, 46.7% (inactive); to `N/C(=N\c1nc2ccccc2s1)NC(=O)Nc1ccccc1Br`, -7.53% (active). `Brc1ccc(-c2n(Cc3ccc4ccccc4c3)c(-c3ccccc3)c(-c3ccccc3)[n+]2Cc2ccc3ccccc3c2)cc1`: the growth is -88.8% (active). To `Cc1cccc(-c2nc(Nc3ccc(C)c(S(N)(=O)=O)c3)c3ccccc3n2)c1` belongs 43% (inactive); to `COc1ccc2c(c1)c(/C=N/Nc1ccc3ccccc3n1)cn2C`, 20.6% (inactive).

(Values after PubChem BioAssay (NCI).)
